# Screens (PubChem)
# KB-3-1 tox – kills parental KB-3-1 adenocarcinoma cells | KB-3-1 viability, CellTiter-Glo ATP luminescence, 72 h | Potency, µM (top dose mostly 46.1 µM), usual class: cytotoxic | hit rate 1.4% among 400,000 | AID 1347075; note: nearly all actives have a fitted effect of over 60% in size
#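 Luminescent ATP read-out (CellTiter-Glo) measures survival of drug-naive KB-3-1 cells after 72 h compound exposure at 37 °C. Titration series was screened from lowest to highest concentration, with DMSO vehicle plates as background controls.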
# KB-V1 MDR tox – kills drug-selected multidrug resistant KB-V1 cells. KB-V1 MDR cells viability, CellTiter-Glo, 72 h. Potency, µM (highest dose often 46.1 µM), actives largely listed as cytotoxic. hit rate 3.4% among 400,000; note: nearly all actives have a fitted effect of over 60% in size
#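 Compound-treated KB-V1 multidrug-resistant cells, 72 h, 37 degrees C; viability by CellTiter-Glo. Fitted qHTS curves give the values.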
# IL1B secr inh – inhibitors of inflammasome signaling (IL-1 beta secretion); THP-1 LPS/ATP IL-1B secretion, AlphaLISA, 16 h; active compounds read low; activity change, % at 57.5 µM; hit rate 4.7% among 360,000; in the data active = activity change below about -50%; inconclusive = mostly about -30% to -49%
#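 THP-1 cells pretreated 1 hr with compounds (up to 57.5 uM final), then stimulated with LPS (250 ng/mL final) plus ATP (1.25 mM final); secreted IL-1B measured by AlphaLISA after 16 hr, decreased signal indicating inhibition.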
# SW480 rerep – induces DNA re-replication in SW480 colon adenocarcinoma cells | Potency, µM (titrated, usually from 46.1 µM), hits mostly activators | SW480 DNA re-replication, Hoechst DNA content imaging, 48 h | AID 624297 | hit rate 1.8% among 340,000; note: nearly all actives have a fitted effect of over 55% in size
#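 SW480 cells exposed to compounds for 48 hr at 37 C, 5% CO2, then Hoechst-stained 40 min. Nuclear DNA content imaged by fluorescence scanning (405 nm excitation, 500-530 nm emission); re-replication scored as increased high-intensity nuclei.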
# MCF10A rereplic – inducers of DNA re-replication in MCF 10A breast cells. MCF 10A DNA re-replication, Hoechst nuclear intensity, 48 h. Potency, µM (top dose mostly 46.1 µM), most hits filed as activators. hit rate 2.9% among 350,000. AID 624296; note: nearly all actives have a fitted effect of over 50% in size
# Numbers stand for hits; 0 = inactive; ? = inconclusive; - = no result shown; [ ] = another dose, or the depositor's remark. Rows were chosen to be rich in hits. Some 9.9% of all compounds tested hit in one or more screens of this group. Unless noted, calls come from the whole dose curve; as a rule, active = well fitted curve in the direction sought with a large enough effect; inconclusive = small, poorly fitted or top-dose-only effect, or another doubt; inactive = no such curve, though single readings can be large; an effect the other way counts as inactive or inconclusive.
SMILES,KB-3-1 tox,KB-V1 MDR tox,IL1B secr inh,SW480 rerep,MCF10A rereplic
CCCCn1nnnc1C(c1cc2ccccc2o1)N(CCN(C)C)Cc1ccccc1 (stereo unspecified),?,0,?,-,-
O=C(O)C(=O)/C(=C\c1cccc2ccccc12)c1ccc2ccccc2n1,?,?,0,?,16µM
CSC1=NC(C)(C)C=C(/C=C/c2ccc(Cl)cc2Cl)N1,?,0,-105,15µM,?
Cc1ccc(S(=O)(=O)N2CCCCC2)cc1NC(=O)Cn1cnnn1,0,0,0,0,?
Fc1ccc(/C=N/NC(=S)Nc2ccc(Cl)cc2Cl)cc1,5.2µM,?,0,?,0
COc1ccc2c(c1OC)C(=O)N1C2SC[C@H]1C(=O)NC1CC1 (stereo partly specified),0,0,0,0,?
O=C(N/N=C/c1cccnc1)c1cc(-c2ccc(Br)cc2)nc2ccccc12,?,0,?,20.6µM,?
Cc1cccc(Nc2nc(N)c([N+](=O)[O-])c(N3CCCC(C)C3)n2)c1 (stereo unspecified),?,?,-103,?,?
CC(=O)OCC1OC(n2ccc3ccccc32)C(OC(C)=O)C(OC(C)=O)C1OC(C)=O (stereo unspecified),0,0,0,0,?
CCCCN(CC)CCCNC(=O)C1CCN(c2ncnc3c2sc2cccc(F)c23)CC1,0,0,-97,?,?
COc1cccc(CNC(=O)c2c(O)nc3ccccn3c2=O)c1,0,23µM,-,-,-
O=c1c(Br)c(N2CCCC2)cnn1-c1ccccc1,0,?,0,0,0
CN(C1=C(N2CCCCC2)C(=O)c2ccccc2C1=O)c1ccccc1,0,0,-82,0,?
CC1CCCN(CCOCCOc2ccc(Cl)cc2Br)C1 (stereo unspecified),?,16µM,?,?,0
Cc1csc(NC(=O)/C=C/c2ccc3c(c2)OCO3)n1,?,?,0,0,18µM
CCCC(=O)O[C@]1(C(=O)COC(C)=O)CC[C@H]2C3C[C@H](F)C4=CC(=O)C=CC4(C)[C@@]3(F)[C@@H](O)CC21C (stereo partly specified),-,-,-,0,0
CC(/C=N/NC(=O)c1cc(-c2ccc(C)o2)[nH]n1)=C\c1ccccc1,0,0,0,18.4µM,23.1µM
CCOC(=O)c1[nH]c(C)c(C(=O)Nc2ccc(C)c(Cl)c2)c1C,?,0,0,?,20.6µM
Cn1cc([N+](=O)[O-])c(C(=O)NNC(=O)c2ccc([N+](=O)[O-])cc2Cl)n1,0,0,0,0,0
S=c1nc[nH]c2n[nH]nc12,0,0,-,-,-
COc1ccc(COC(=O)Nc2cc3c(C(F)(F)F)nn(C)c3s2)cc1,0,0,0,0[9.22 µM],0
ClCc1ncc(-c2ccc(Cl)cc2)o1,?,0,?,0,?
O=C(N/N=C/c1cccc(Br)c1)c1ccc(Cn2cc(Br)cn2)o1,0,0,-73,0,0
CCc1ccc(NC(=O)CSc2nc3c(sc4ccccc43)c(=O)n2CCN(CC)CC)cc1,0,0,-,-,-
C/C(=N\N=C(N)N)c1ccc(Cl)cc1Cl,?,?,-92.5,?,?
SMILES,KB-3-1 tox,KB-V1 MDR tox,IL1B secr inh,SW480 rerep,MCF10A rereplic
COc1cccc(OC)c1C(=O)Nc1c(C(=O)N2CCN(C)CC2)oc2ccccc12,0,0,0,0,0
COc1ccc(-n2cc(CN3CCCC3)c(-c3cccc(F)c3)n2)cc1,0,0,-77,0,?
O=S(=O)(c1c(Cl)cc(Br)cc1Cl)N1CCN(C(=S)NC2CC2)CC1,0,0,-85,0,?
COc1ccccc1/C=C/[C@@H]1C[C@H]2CN(Cc3cccc(Cl)c3)C(=O)[C@]23CCCN13,0,?,0,0,0
Cc1ccc(SCCNC(=S)Nc2ccccc2)cc1,0,0,0,0,0
O=C(NCCCN1CCOCC1)c1ccc(-n2nc(C(F)(F)F)cc2-c2cccs2)cc1,?,?,-86.8,0,?
CCN(CC)CCNC(=O)c1cc(Nc2ccc(OC)c(OC)c2)nc2ccccc12,0,0,-58,0,0
Cc1cc(C)c(S(=O)(=O)N2CCCC(C(=O)NCc3ccncc3)C2)c(C)c1 (stereo unspecified),0,?,0,0,0
C#C[C@]1(O)CC[C@H]2[C@@H]3CCc4cc(O)ccc4[C@H]3CC[C@@]21C,?,16.4µM,0,?,18.4µM
Cc1ccc(OCC(=O)NNC(=O)C2CCC2)cc1C,0,0,0,0,3.3µM
COC(=O)c1ccc(-c2nc3cc(Cl)c(N)cc3s2)cc1,0,0,0,?,0.65µM
C[C@@H]1CN([C@@H](C)CO)C(=O)c2ccccc2-c2ccccc2CO[C@@H]1CN(C)S(=O)(=O)c1ccc(C(F)(F)F)cc1,0,16.4µM,?,-,-
CC1CC(C)CN(CCOc2ccc(Cl)cc2Cl)C1 (stereo unspecified),0,?,-68,0,0
Cc1c(Cl)cccc1NS(=O)(=O)c1cc2c(cc1Cl)CCC(=O)N2,0,0,-,-,-
COc1ccc(C(CNC(=O)c2cccc(S(=O)(=O)Nc3cccc(C)c3)c2)N2CCOCC2)cc1 (stereo unspecified),0,20.6µM,0,0,0
O=C(/C=C/c1ccc(O)cc1)c1ccc(NC2=C(N3CCCCC3)C(=O)c3ccccc3C2=O)cc1,2.1µM,?,?,?,6.5µM
Cc1ccc(Nc2nc(N)c([N+](=O)[O-])c(N3CCC(C)CC3)n2)cc1C,?,23µM,-80,?,0
O=c1c2ccccc2sn1-c1cc(S(=O)(=O)N2CCOCC2)ccc1N1CCCC1,0,0,-107,?,?
CCCCCCCCn1ccc(=N)cc1,5.8µM,0,0,0,0
COc1cc2c(cc1C1NC(=S)NC(C)=C1C(N)=O)CCCC2 (stereo unspecified),0,0,?,?,0
COc1ccc(NC(=O)CN(C)C(=O)/C=C/c2ccc(S(=O)(=O)N3CCCCCC3)cc2)cc1,?,21µM,0,0,?
CC(C)C(=O)Nc1nnc(S(=O)(=O)N(C)Cc2ccc(F)cc2)s1,0,0,-,-,-
Cc1cc2c(C)nc3ccccc3c2o1,0,0,0,0,0
Cc1ccc(S(=O)(=O)CCC(=O)N2CCN(c3ccccc3O)CC2)cc1,0,0,?,9.2µM,?
O=C(NCc1ccccc1)c1cnc(N2CCCCC2)c2ccccc12,0,?,-,-,-
